The text below walks through data of PubChem BioAssay (EPA / NIEHS).

Several values for one entry are separate records, joined by “and”; a condition that tells them apart may be missing. Equal entries are not always repeated. Some structures have more than one record in an assay (separate samples or runs), and their calls can disagree. Activity calls are given as the source filed them. How the source made its calls: active means hit-call score of the fitted dose curve at least 0.9, where 1 is the maximum; inactive means score below 0.9.

Read-out in this assay: Lipase C (LIPC), LIPC (gene 3990)
Briefly: LTEA_HepaRG_LIPC: Life Technologies and Expression Analysis (LTEA) Assay for Lipase C (LIPC) using HepaRG (AID 2283514). Particulars: mRNA level, 48 h; actives raise or lower the signal. The procedure: LTEA_HepaRG is a cell based, multiplexed-readout assay that uses HepaRG, a human liver cell line, with measurements taken at 48 hours after chemical dosing on a 96-well plate.LTEA_HepaRG_LIPC is one of 102 assay component(s) measured in the LTEA HepaRG cell culture assay. It is a marker of Steatosis.Data from the assay component LTEA_HepaRG_LIPC was analyzed into 1 endpoint. This assay endpoint, LTEA_HepaRG_LIPC, was analyzed with bidirectional fitting relative to DMSO as the negative control and baseline of activity. Using a type of inducible reporter, measures of mRNA induction for gain or loss-of-signal activity can be used to understand regulation of transcription factor activity. To generalize the intended target to other relatable targets, this assay endpoint is annotated to the esterase intended target family, where the subfamily is lipase.
A total of 1060 chemcials from the ToxCast library were tested in eight-point concentration-response experiments. Cell culture and cytotoxicity assays were conducted at Thermo Fisher Scientific's Custom Services facility (Madison, WI). A single lot of human HepaRG cells (Thermo Fisher Scientific, Frederick, MD) was used for the cell culture experiments. 96-well format collagen type I coated plates of human HepaRG cells were prepared using established methods. Briefly, cryopreserved HepaRG cells were thawed, plated at a density of approximately 100,000 cells/well in HepaRG Thaw, Plate, and General Purpose media (HPRG770, Thermo Fisher Scientific), and incubated for 48 hours. 0.5% DMSO was selected as vehicle control to balance the requisite need of DMSO in HepaRG cultures to maintain differentiation (for example, baseline metabolism, proportions of hepatocytes vs. cholangiocytes), while enabling further hepatic receptor pathway activation (for example, PXR and CAR) in response to chemical exposure. 48 hours after plating, the culture medium was replaced with HepaRG Serum-Free Incudtion Media. Cells were exposed to each test chemical in duplicate and maintained in CO2 incubators for another 48 hours. Chemical plates were thawed to room temperature and 200x concentrations of treatment groups were prepared. 8-point conentration-reponse curves were made with the highest exposure at 100 uM, followed by half-log dilutions, all in 0.5% DMSO. Each test plate contained variouse controls, induction positive controls (1mM phenobarbital), cytotoxicity positive controls ([…] aflatoxin B1), vehicle controls (0.5% DMSO), and total lysis controls (0.5% DMSO). Cell morphology images were taken using an Essen IncuCyte FLR automated microscope, with six 96-well plates imaged in about 24 minutes. Images were captured and exported and JPEG files. Spent culture media was transfered to black-well plates for the LDH assay, and remaining media was sorted at -80 C for later use. Cells were treated with RLT buffer and frozen until shipped for gene expression analysis. Total RNA was isolated from the cell suspension in 75 uL of Buffer RLT (Qiagen, Germantown, MD 20874) by Quintiles/Expression Analysis (Durham, NC) using a custom isolation procedure. Total RNA from each plate well was transferred to a preamplification plate. Fluidigm's 96.96 Dynamic ArrayTM (Fluidigm, Amsterdam, the Netherlands) technology was used for gene expression analyses by quantitative reverse transcription polymerase chain reaction (qRT-PCR, performed by Quintiles/Expression Analysis, Durham, NC)89. Standard TaqManTM Assays (Applied Biosystems/ThermoFisher Scientific, Foster City, CA) were used to assess the expression of 93 genes selected based on their selectivity and sensitivity to important hepatic receptors known to be modulated by environmental chemicals; importance in human hepatocyte functionality; and hepatotoxicity. […]
For orientation: AC50 means the midpoint of the concentration-response curve, whichever way the signal moves. `CC(C)Oc1cc(-n2nc(C(C)(C)C)oc2=O)c(Cl)cc1Cl`: the AC50 is 50 µM (active).
Turning to `CNC(=S)S`, the molecule was classed as inactive.
Consider `N#Cc1cc(Br)c(O)c(Br)c1`, for which the AC50 was 23.5 µM (active).
Same read-out and setting: the result for `N#Cc1nn(-c2c(Cl)cc(C(F)(F)F)cc2Cl)c(N)c1S(=O)C(F)(F)F` (stereo not given) reads 42.6 µM (active); that for `CCCC1COC(Cn2cncn2)(c2ccc(Cl)cc2Cl)O1` (stereo not given), 35.8 µM (active).
As for `CON(C)C(=O)Nc1ccc(Cl)c(Cl)c1`, the AC50 is 31.6 µM (active).
On to `CC(C)C1(C)N=C(c2nc3ccccc3cc2C(=O)O)NC1=O` (stereo not given), for which the molecule was classed as inactive.
Regarding `COC(=O)N(OC)c1ccccc1COc1ccn(-c2ccc(Cl)cc2)n1`, the half-maximal activity concentration (AC50) is 50 µM (active).
Take `CCOP(=S)(OCC)SCn1c(=O)oc2cc(Cl)ccc21`: the molecule was classed as inactive.
On the same count and under the same terms, the result for `CNC(=O)ON=CC(C)(C)SC` reads “inactive”.
Turning to `CO/C=C(/C(=O)OC)c1ccccc1Oc1cc(Oc2ccccc2C#N)ncn1`, the AC50 was 80.8 µM (active) and 75.3 µM (active) and 71.2 µM (active).
On to `C=CCC1=C(C)C(OC(=O)C2C(C=C(C)C)C2(C)C)CC1=O` (stereo not given), for which the result was inactive and the AC50 is 84 µM (active).
For `OC(c1ccc(Cl)cc1)(c1cncnc1)c1ccccc1Cl` (stereo not given), the concentration at half-maximal activity (AC50) was 85.7 µM (active).
In the case of `Cc1cc(Cl)ccc1OCC(=O)O`, the result was inactive.
Take `CCON=C(CC)C1=C(O)CC(c2c(C)cc(C)cc2C)CC1=O` (stereo not given): the call was inactive.
Take `COc1nc(NC(C)C)nc(NC(C)C)n1`: the molecule was classed as inactive.
As to `CCCCC(CC)COC(=O)c1ccccc1C(=O)OCC(CC)CCCC` (stereo not given), the result was inactive.
On the same count and under the same terms, the result for `COP(N)(=O)SC` (stereo not given) reads “inactive”.
`CC1=C(C(=O)Nc2ccccc2)SCCO1`: the half-maximal activity concentration (AC50) is 39.5 µM (active).
Turning to `CCOC(=O)CC(SP(=S)(OC)OC)C(=O)OCC` (stereo not given), the molecule was classed as inactive.
For the molecule `CCOc1cc(Oc2ccc(C(F)(F)F)cc2Cl)ccc1[N+](=O)[O-]`, the AC50 is 34.9 µM (active).
Take `COP(=S)(OC)Oc1nc(Cl)c(Cl)cc1Cl`: the call was inactive.
As for `CC(C)(C)c1ccc(CSc2cnn(C(C)(C)C)c(=O)c2Cl)cc1`, the half-maximal activity concentration (AC50) was 2.82 µM (active).
Take `CCCN(CCC)c1c([N+](=O)[O-])cc(S(N)(=O)=O)cc1[N+](=O)[O-]`: the result was inactive.
For `Oc1ccccc1-c1ccccc1`, the outcome was inactive.
The same measure, in the same setting: the result for `COC(=O)c1ccccc1C(=O)OC` reads “inactive”; that for `Cc1c(F)c(F)c(COC(=O)C2C(/C=C(\Cl)C(F)(F)F)C2(C)C)c(F)c1F` (stereo not given), “inactive”.
Regarding `N#CC(CCc1ccc(Cl)cc1)(Cn1cncn1)c1ccccc1` (stereo not given), the AC50 is 65.9 µM (active).
With `C=CC1(C)OC(=O)N(c2cc(Cl)cc(Cl)c2)C1=O` (stereo not given), the result was inactive.
The same measure, in the same setting: the result for `CC(Oc1ccc(Cl)cc1Cl)C(=O)O` (stereo not given) reads “inactive”.
On to `Cc1ccc(-c2c(Cl)nc(C#N)n2S(=O)(=O)N(C)C)cc1`, for which the AC50 is 50 µM (active).
On to `COc1ccc(C(c2ccc(OC)cc2)C(Cl)(Cl)Cl)cc1`, for which the AC50 was 85.8 µM (active).
`Fc1ccc(Oc2ccnc3cc(Cl)cc(Cl)c23)cc1`: the concentration at half-maximal activity (AC50) was 78.8 µM (active).
Turning to `O=C(O)COc1nc(Cl)c(Cl)cc1Cl`, the molecule was classed as inactive.
As to `C#CCOS(=O)OC1CCCCC1Oc1ccc(C(C)(C)C)cc1` (stereo not given), the molecule was called inactive.
In the case of `CC1COC(Cn2cncn2)(c2ccc(Oc3ccc(Cl)cc3)cc2Cl)O1` (stereo not given), the AC50 is 12 µM (active).
With `CCCCNC(=O)n1c(NC(=O)OC)nc2ccccc21`, the molecule was called inactive.
On the same count and under the same terms, the result for `CCCCNC(=O)OCC#CI` reads “inactive”.
With `CCNc1nc(Cl)nc(NC(C)C)n1`, the result was inactive.
